Source: PubChem (Broad Institute)
The sample as a whole holds a higher share of hits than the screen did.
PD-1 reverse act – activators reversing PD-1 mediated T-cell inhibition, primary screen, luminescence, primary human CD4 T cells, PD-L1 beads; CellTiter-Glo 96 h; activation, % (no concentration beside the values); 29,000 tested, under 10 active; call rule not given here;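 also: 0% = median vehicle wells and 100% = positive control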
NOMO-1 viab – NOMO-1 AML cell viability reduction, primary screen, STK33 inhibitor project, CellTiter-Glo luminescence | 37,000 compounds, 7.5% hits | inhibition, % (concentration not given with the values) | AID 2330, 2010 | NOMO-1 AML viability, 72 h; in the data active = inhibition above about 80%
STK33 kin inh – STK33 kinase inhibitors, primary screen, biochemical, luminescence, ADP-Glo, MBP substrate. Serine/threonine-protein kinase 33 (Homo sapiens), Q9BYT3. inhibition, % at 12.5 µM. 27,000 compounds, 0.44% hits. AID 2322, 2010; in the data active = inhibition above about 20%
Target sequence (Q9BYT3 whole entry, looked up): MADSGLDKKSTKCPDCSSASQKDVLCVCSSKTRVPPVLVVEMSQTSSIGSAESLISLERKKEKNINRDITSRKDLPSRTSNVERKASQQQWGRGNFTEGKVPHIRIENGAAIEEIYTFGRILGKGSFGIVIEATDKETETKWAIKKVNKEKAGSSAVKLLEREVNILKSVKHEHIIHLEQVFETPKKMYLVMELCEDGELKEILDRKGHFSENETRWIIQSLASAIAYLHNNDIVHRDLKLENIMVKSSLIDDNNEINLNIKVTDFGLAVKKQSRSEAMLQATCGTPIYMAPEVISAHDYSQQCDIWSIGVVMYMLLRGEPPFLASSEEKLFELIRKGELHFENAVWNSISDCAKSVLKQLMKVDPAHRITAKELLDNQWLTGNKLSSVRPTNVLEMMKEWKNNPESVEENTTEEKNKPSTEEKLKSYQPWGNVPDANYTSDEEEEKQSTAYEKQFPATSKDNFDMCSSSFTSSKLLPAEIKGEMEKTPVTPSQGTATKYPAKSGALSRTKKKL
The depositor's hits bear a star; . = no result given.

SMILES	PD-1 reverse act	NOMO-1 viab	STK33 kin inh
O=C(OCc1ccccc1[N+](=O)[O-])c1cccc(-c2nnc(-c3ccccc3)o2)c1	.	4.4	5.8
CC(C)NC(=O)N(C)C[C@@H]1Oc2c(NC(=O)Nc3ccc(C(F)(F)F)cc3)cccc2C(=O)N([C@H](C)CO)C[C@@H]1C	-4.8	116.5*	.
COc1ccc(S(=O)(=O)N(C)CC(=O)Nc2ccc(Br)cc2F)cc1Cl	1.3	24.0	-1.9
C[C@@H]1CN([C@H](C)CO)C(=O)c2cc(NC(=O)Cc3cn(C)c4ccccc34)ccc2O[C@@H]1CN(C)Cc1ccc(Oc2ccccc2)cc1	-4.2	107.5*	.
C[C@H](CO)N1C[C@H](C)[C@H](CN(C)Cc2ccc(Cl)c(Cl)c2)Oc2ccc(NS(=O)(=O)c3ccc(F)cc3)cc2C1=O	0.3	21.6	1.0
N#Cc1sc2nc(-c3ccncc3)ccc2c1N	0.7	23.6	.
COc1ccc(CN(C)C[C@H]2Oc3c(NC(=O)Nc4ccc(C(F)(F)F)cc4)cccc3C(=O)N([C@@H](C)CO)C[C@@H]2C)cc1	-6.3	101.0*	.
CCC(C)C(O)(CC(=O)OCc1ccc(O[C@@H]2O[C@H](CO)[C@@H](O)[C@H](O)[C@H]2O)cc1)C(=O)OCc1ccc(O[C@@H]2O[C@H](CO)[C@@H](O)[C@H](O)[C@H]2O)cc1 (stereo partly specified)	-0.1	20.0	-5.6
C[C@H](CO)N1C[C@H](C)[C@@H](CN(C)Cc2ccc(C(=O)O)cc2)Oc2c(NC(=O)c3ccc(-c4nccs4)cc3)cccc2C1=O	2.8	13.3	.
OC(Cn1nnc2ccccc21)Cn1c2ccc(Cl)cc2c2cc(Cl)ccc21 (stereo unspecified)	.	43.4	4.5
C[C@@H]1CN([C@@H](C)CO)C(=O)c2cc(NC(=O)Cc3cn(C)c4ccccc34)ccc2O[C@H]1CN(C)Cc1ccc2c(c1)OCO2	-1.7	36.4	-0.3
c1coc(CNc2ncnc3c2sc2nc(N4CCOCC4)c4c(c23)CCC4)c1	.	18.8	11.5
C=CCc1c(C)[nH]c(=S)[nH]c1=O	0.3	-19.6	.
COc1ccc(S(=O)(=O)Nc2cccc3c2O[C@@H](CN(C)Cc2ccc(C(=O)Nc4ccccc4N)cc2)[C@@H](C)CN([C@@H](C)CO)C3=O)cc1	-1.9	112.2*	.
C[C@@H]1CCCCO[C@@H](CN(C)CC2CCCCC2)[C@@H](C)CN([C@H](C)CO)C(=O)c2cc(NS(=O)(=O)c3ccc(Cl)cc3)ccc2O1	-11.6	96.8*	1.4
Cc1ccc(S(=O)(=O)Nc2cccc3c2O[C@@H](CN(C)Cc2ccc(Cl)c(Cl)c2)[C@@H](C)CN([C@H](C)CO)C3=O)cc1	-5.4	119.0*	.
CC(=O)c1c(C)oc(NC(=O)Cn2cnc3ccccc3c2=O)c1C#N	.	27.8	0.3
C[C@H](CO)N1C[C@H](C)[C@@H](CN(C)S(=O)(=O)c2ccc(Cl)cc2)Oc2c(NC(=O)c3nc4ccccc4s3)cccc2C1=O	-6.1	117.3*	.
CC(C)(C)C(=O)Nc1c(Cl)sc2nccc(=O)n12	-0.7	-12.2	.
C[C@@H]1CN([C@H](C)CO)C(=O)Cc2cc(NC(=O)NC3CCCCC3)ccc2O[C@@H]1CN(C)Cc1ccc(Oc2ccccc2)cc1	-2.8	110.9*	1.6
COc1cc(CCC(C)NC(=O)c2ccco2)ccc1OC(=O)c1ccco1 (stereo unspecified)	-3.8	21.8	0.1
COc1c(OC/C=C(\C)CC2C=C(C)C(=O)O2)ccc2ccc(=O)oc12 (stereo unspecified)	1.2	12.0	-5.3
CCOc1ccccc1OCC(=O)Nc1cc(Cl)ccc1OC	-3.8	14.4	-6.9
O=C(CSC1CC(=O)N(c2ccccc2)C1=O)Nc1cccc(Cl)c1 (stereo unspecified)	.	-2.6	0.4
O=C(/C=C/c1ccc(O)cc1)CC(=O)/C=C/c1ccc(O)cc1	-1.0	107.9*	120.0*
SMILES	PD-1 reverse act	NOMO-1 viab	STK33 kin inh
O=C1Nc2ccccc2/C1=C\c1c(Cl)[nH]c2ccccc12	-1.2	97.3*	29.1*
COC(=O)c1c(NC(=O)c2ccccc2N(C)S(=O)(=O)c2ccccc2)sc2c1CCCC2	-2.6	117.1*	1.7
C[C@H](CO)N1C[C@H](C)[C@H](CN(C)Cc2ccc(-c3ccccc3)cc2)Oc2ccc(NC(=O)Cc3cn(C)c4ccccc34)cc2C1=O	-2.2	85.0*	4.6
COC(=O)c1c(C)oc2ccc(N(C(=O)c3ccncc3)S(=O)(=O)c3ccc(F)cc3C)cc12	-4.5	50.9	-3.1
C[C@@H]1CN([C@@H](C)CO)C(=O)Cc2cc(NS(=O)(=O)c3ccc(Cl)cc3)ccc2O[C@@H]1CN(C)CC1CCCCC1	-5.9	101.6*	1.0
COc1ccc(S(=O)(=O)N(C)C[C@H]2Oc3c(NC(=O)Nc4ccc(C(F)(F)F)cc4)cccc3C(=O)N([C@@H](C)CO)C[C@H]2C)cc1	-5.7	120.8*	.
COc1cc([N+](=O)[O-])ccc1NC(=S)Nc1nn(Cc2ccc(Cl)cc2Cl)cc1Cl	.	23.2	-0.1
CC(C)(C)c1cc(-c2nnc(-c3cccs3)o2)n(Cc2ccc(F)cc2)n1	-11.3	62.3	5.5
C[C@@H]1CN([C@@H](C)CO)C(=O)c2cc(NS(C)(=O)=O)ccc2O[C@H]1CN(C)Cc1ccc(C(=O)Nc2ccccc2N)cc1	0.8	27.4	.
C[C@H]1CN([C@@H](C)CO)C(=O)c2cc(NS(=O)(=O)c3ccccc3)ccc2O[C@@H]1CN(C)Cc1ccc(C(F)(F)F)cc1	-2.6	41.8	.
O=c1cc(-c2ccccc2)oc2c(O)c(O)ccc12	.	101.0*	13.9
C[C@H](CO)N1C[C@H](C)[C@H](CN(C)Cc2ccc(Cl)c(Cl)c2)Oc2c(NC(=O)Nc3cccc4ccccc34)cccc2C1=O	-4.6	106.5*	.
C[C@@H]1CN([C@@H](C)CO)C(=O)Cc2cc(NC(=O)Cc3ccccc3)ccc2O[C@@H]1CN(C)Cc1ccc(C(F)(F)F)cc1	-2.2	42.8	0.6
C[C@H]1CN([C@@H](C)CO)C(=O)Cc2cc(NC(=O)c3ccncc3)ccc2O[C@@H]1CN(C)Cc1ccc(C(=O)Nc2ccccc2N)cc1	0.4	32.4	.
COc1cccc(NC(=O)CSc2nnc(-c3ccncc3)n2-c2ccc(Br)cc2)c1	-2.0	14.5	-3.2
O=C(NCCCN1CCOCC1)C1CC(c2cccc(Br)c2)=NO1 (stereo unspecified)	.	27.8	2.0
C[C@H](CO)N1C[C@H](C)[C@@H](CN(C)Cc2ccc(Cl)c(Cl)c2)Oc2c(NC(=O)c3ccc(-c4nccs4)cc3)cccc2C1=O	-9.1	115.7*	.
CCN(CC(=O)O)S(=O)(=O)c1ccc2ccccc2c1	0.2	-19.7	-1.2
Nc1nonc1-c1nc2ccccc2n1CC(=O)Nc1cccc(Cl)c1Cl	.	118.9*	1.7
O=C(CSc1nnc(-c2ccccc2Br)o1)c1ccc2c(c1)OCCO2	0.3	22.7	0.7
C[C@H]1CN([C@@H](C)CO)C(=O)Cc2cc(NC(=O)CCCCCC(=O)Nc3ccccc3N)ccc2O[C@@H]1CN(C)Cc1ccc(Oc2ccccc2)cc1	-0.2	122.3*	.
